Sampled rows, rich in hits. Any-hit rate of the full collection: about 3.3%.
BoNT-A LC inh2: blocks Botulinum neurotoxin A light chain protease. multiplex microsphere protease substrate cleavage, flow cytometry. inhibition, % at 10 µM. 360,000 compounds, 0.17% hits. AID 588499; also: plate controls were buffer without enzyme for full effect and enzyme alone for no effect
MazEF act: increases E. coli MazEF RNase cleavage of RNA. P0AE70. AID 504720. 350,000 compounds, 0.32% hits. activation, % at 20 µM. FAM/BHQ RNA-DNA oligo cleavage fluorescence, 5 h; in the data active = activation above about 50%
PriA SSB inh: inhibitors of Klebsiella pneumoniae PriA binding to SSB C-terminal tail | AlphaScreen SSBct-PriA binding, biotinylated peptide | 430,000 compounds, 0.6% hits | AID 1272365 | inhibition, % at 33 µM; in the data active = inhibition mostly above about 37%, no sharp cut-off; inactive = mostly below about 20%;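 also: plate controls were negative control peptide for no effect and reference peptide for full effect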
BoNT-F LC inh: inhibitors of Botulinum neurotoxin F light chain protease; 360,000 compounds, 0.22% hits; Multiplex microsphere protease cleavage assay, flow cytometry; inhibition, % at 10 µM; in the data active = inhibition above about 35%, passing the limit was not always enough; inconclusive = no clear call, values can overlap the other calls; also: plate controls were buffer without enzyme for full effect and enzyme alone for no effect
Bead autofluor: counter-screen for toxin protease inhibitors: compound fluorescence; compound autofluorescence counterscreen, microsphere flow cytometry; stronger effect = higher value; fluorescence intensity (concentration not given with the values); 360,000 compounds, 3.1% hits; AID 624483; in the data active = fluorescence intensity above about 16000; inconclusive = no clear call, values can overlap the other calls
Anthrax LF prot: blocks Bacillus anthracis lethal factor protease | multiplex microsphere protease cleavage assay, LF | inhibition, % at 10 µM | 360,000 compounds, 0.12% hits; also: plate controls were buffer without enzyme for full effect and enzyme alone for no effect
* = called active by the depositor; u = inconclusive; x = not tested or not shown; + = active, no number. Rule as the data show it, unless noted: active = inhibition above about 30%; inconclusive = no clear call, values can overlap the other calls; inactive = below that.

SMILES | BoNT-A LC inh2 | MazEF act | PriA SSB inh | BoNT-F LC inh | Bead autofluor | Anthrax LF prot
COc1ccc(F)cc1S(=O)(=O)N1CCCC(c2nnc(C)s2)C1 (centres undefined) | x | x | 3 | x | x | x
CC(=O)n1c(C=Nc2ccc(Cl)cc2)c(O)c2ccccc21 | -1 | + | -5 | -1 | 4626 | -6
CCOC(=O)CSc1nc2cc(C)cc(C)c2cc1C#N | 4 | 25 | -3 | 7 | 2678 | 5
CCOC(=O)c1ccc(N=Cc2c(O)n(-c3ccccc3F)c(=S)[nH]c2=O)cc1 | 0 | 38 | 8 | 3 | 10675 | 0
O=C1NC2(CCCCC2)N=C1c1ccc(F)cc1 | -4 | 5 | 3 | -6 | 22118* | -1
CC(=O)Nc1cc(N=Cc2ccc(O)cc2O)c(Cl)cc1Cl | 0 | 130* | 4 | 4 | 2100 | 1
COc1ccccc1-c1csc(/C(C#N)=C2\C=CC=CN2C)n1 | x | x | 70* | x | x | x
C=CCSc1nc(C)cc(/C=C\c2ccccc2)c1C#N | u | -3 | -20 | -10 | 21811* | 0
Cc1cc(C(=O)NCC#CCOc2ccccc2C(N)=O)no1 | x | x | -14 | x | x | x
CC1CCCCN1C(=O)NC12CC3CC(CC(C3)C1)C2 (centres undefined) | 0 | 2 | -8 | 2 | 22908* | 0
CS(=O)(=O)N1CCN(C(=O)C2COCC(=O)N2Cc2cccs2)CC1 (centres undefined) | x | x | 2 | x | x | x
O=C(COC(=O)/C=C/c1cnc2ccccc2n1)NCC(F)(F)F | 1 | -5 | -10 | u | 3992 | -2
O=[N+]([O-])c1ccc(N2CCOCC2)cc1N1CCCCC1 | 0 | 1 | 14 | -4 | 4284 | -4
O=C(c1ccc(Cl)cc1)N1CCN(c2ccc3nnc(C4CC4)n3n2)CC1 | x | x | -9 | x | x | x
COc1cccc(C(=O)Nc2cc(C)nn2-c2nc3c(cnn3-c3cccc(C)c3C)c(=O)[nH]2)c1OC | x | x | 94* | x | x | x
COc1ccc(C2NCCc3c2[nH]c2ccccc32)cc1COc1ccc(F)cc1 (centres undefined) | -1 | -28 | 25 | -28 | 2014 | -2
Cc1ccc(C(=O)Nc2nc(=O)n(C)s2)cc1 | u | 8 | -6 | 0 | 22548* | -2
COc1cc(NC(=O)Cn2ncn3nc(-c4ccc(F)cc4)cc3c2=O)cc(OC)c1 | x | x | -12 | x | x | x
Cc1ccccc1Cc1c(C)nc2nc(SCC(=O)NCc3ccco3)nn2c1C | 2 | 0 | -4 | 8 | 9154 | -9
O=C(NC(NCc1ccccn1)(C(F)(F)F)C(F)(F)F)c1ccco1 | 0 | 3 | 31 | 0 | 22419* | 2
Cc1oc2nc(SCCCC(=O)NCCCO)nc(N)c2c1C | -1 | -12 | -10 | -30 | 4760 | -2
CCOC(=O)C1CCCN(C(=O)c2ccc3c(=O)n(CCOC)c(=S)[nH]c3c2)C1 (centres undefined) | 1 | 0 | -21 | 1 | 20489* | -1
CCn1c(=O)c(C(=O)NCc2ccccc2Cl)c(O)c2ccccc21 | 2 | -3 | -16 | 23 | 3425 | -9
O=C(NCc1ccc(F)cc1)c1cc(-c2ccco2)on1 | -3 | -6 | -2 | -6 | 23399* | -2
O=C(Nc1ccc(Cl)cc1)c1ccc(-n2cncn2)c([N+](=O)[O-])c1 | -5 | 1 | 10 | -9 | 24392* | -2
SMILES | BoNT-A LC inh2 | MazEF act | PriA SSB inh | BoNT-F LC inh | Bead autofluor | Anthrax LF prot
Cc1ccc(C(=O)Nc2ccccc2Oc2ccccc2)cc1[N+](=O)[O-] | 0 | -1 | -19 | 11 | 4468 | 0
O=C(NCc1ccccn1)C1CCC(=O)N1C1CCCCC1 (centres undefined) | 0 | -6 | 104* | -6 | 4369 | -3
COCCN1CCCc2ccc(NC(=O)c3cccc(Br)c3)cc21 | x | x | 56* | x | x | x
O=C(Nc1ccc2c(c1)OCCO2)c1ccccc1 | -1 | 10 | 10 | -13 | 2859 | -6
O=C(CCN1C(=O)/C(=C/c2ccccc2)SC1=S)NNC(=O)c1cccnc1 | 0 | -2 | 1 | 2 | 2471 | -1
O=S(=O)(c1cccc2nsnc12)N1CCc2ccccc2C1 | u | 1 | 12 | 7 | 21361* | -4
S=C(Nc1ccc2nc(-c3ccccn3)c(-c3ccccn3)nc2c1)N1CCCCCC1 | 20 | -51 | 1 | 5 | 2061 | 10
Cc1nc(-n2nc(-c3cccs3)cc2NC(=O)c2ccc(Cl)cc2Cl)[nH]c(=O)c1C | x | x | -21 | x | x | x
O=C(CCCSc1ccc(NC(=O)C2CC2)nn1)NCc1ccco1 | x | x | -16 | x | x | x
COc1cccc(OC)c1-c1nn2c(-c3ccco3)nnc2s1 | -4 | 14 | 6 | -5 | 20967* | 0
COc1cc(C)c(Cl)cc1S(=O)(=O)NCCN1CCOCC1 | -3 | 3 | -2 | -2 | 23984* | -3
Cc1ccc(-c2ccc(N3CCCC(C(=O)Nc4ccccc4Br)C3)nn2)cc1C (centres undefined) | x | x | -4 | x | x | x
Oc1c(C2=NCCNC(C(F)(F)F)=C2)ccc2ccccc12 | -2 | 20 | 45* | -10 | 3156 | -4

Bioassay records from PubChem BioAssay.
